Experimental data as given in PubChem BioAssay AID720540 (National Center for Advancing Translational Sciences (NCATS), 2013).
Among all 1,300 compounds or so, about 460 (35%) were called active. Not shown: some 39% with an inconclusive outcome. Calls follow the shape of the dose curve; as a rule, active = well fitted inhibition curve with a large enough effect; inconclusive = small, poorly fitted or top-dose-only effect; inactive = flat fitted curve, though single readings scatter. Some of the results follow.

biological target: Protein phosphatase EYA2 (Homo sapiens) (UniProt O00167); experiment: qHTS for Inhibitors of the Phosphatase Activity of Eya2: Confirmatory Assay for Cherry-picked Compounds; conditions: purified EYA2 phosphatase activity, qHTS confirmation; series mostly up to 46.1 µM; activity change, negative = inhibition: at the top concentration; also: nearly all actives have a fitted effect of over 65% in size;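 as to activity change, negative = inhibition: 0% = DMSO wells and -100% = EGTA control giving full inhibition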
Sequence (O00167 whole entry, looked up, the tested form may be a part): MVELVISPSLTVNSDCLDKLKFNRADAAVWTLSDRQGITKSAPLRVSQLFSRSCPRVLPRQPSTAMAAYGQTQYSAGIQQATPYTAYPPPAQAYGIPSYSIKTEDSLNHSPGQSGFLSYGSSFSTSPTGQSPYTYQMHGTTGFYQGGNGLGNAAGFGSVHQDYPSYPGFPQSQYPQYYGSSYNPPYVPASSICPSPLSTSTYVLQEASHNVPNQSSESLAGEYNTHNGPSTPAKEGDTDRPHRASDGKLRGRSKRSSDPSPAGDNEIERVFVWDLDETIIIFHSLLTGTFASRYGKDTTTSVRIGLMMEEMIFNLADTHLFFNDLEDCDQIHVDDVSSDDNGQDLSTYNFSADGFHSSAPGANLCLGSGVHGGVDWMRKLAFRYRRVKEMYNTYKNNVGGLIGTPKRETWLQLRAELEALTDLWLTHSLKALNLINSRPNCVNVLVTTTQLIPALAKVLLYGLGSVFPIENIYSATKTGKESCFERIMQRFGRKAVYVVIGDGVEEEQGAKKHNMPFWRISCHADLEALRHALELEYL
Excerpt: The Eya protein family is an essential co-activator of the Six1 transcription factor. Six1 is a developmental gene that is abnormally re-expressed in a large percentage of breast cancers. This over-expression plays a causal role in the initiation and metastatic development of breast cancers. The Eya family of protein is also found to contain a unique HAD phosphatase domain with protein tyrosine phosphatase activity which can potentially play a role in Six1-mediated breast tumorigenesis. Recently, Eya2 is found to dephosphorylate the histone variant H2AX and direct cells towards DNA repair instead of apoptosis in the event of DNA damage.
A 1536 well format, fluorescence based qHTS assay was developed and used to target the phosphatase activity of Eya2 (AID 488837). Inhibitors found against Eya2 could serve as potential therapeutic tools to inhibit Six1-mediated breast tumorigenesis and to increase the efficiency of radiation and certain chemo therapy. This assay assessed the activity of the primary screen cherry-picked compounds against Eya2. Inhibition is the desired outcome for this assay.
NIH Chemical Genomics Center [NCGC]
NIH Molecular Libraries Probe Centers Network [MLPCN]
Assay Submitter (PI): Rui Zhao, University of Colorado Denver
Eya2 enzyme and 3-O-methyl-fluorescein phosphate (OMFP) substrate working solutions were reconstituted in the buffer reagent consist of 50 mM HEPES pH 7.5, 50 mM NaCl, […], 0.05% BSA and 1 mM DTT. One and a half microliter of 0.2 uM Eya2 working solution was dispensed in a 1536 well Greiner plate (black, medium bind). Twenty-three nanoliter of test compounds and control compound EGTA was transferred to the assay plate using the Kalypsys robotic system equipped with a 1536 pin head. The plate was incubated at room temperature for 10 minutes. One and a half microliter of the 50 uM the OMFP substrate was then dispensed to the assay plate and incubated at room temperature for additional 10 min. The fluorescence signal was read using the PerkinElmer ViewLux plate reader using a 485 nm excitation and 525 nm emission filters. The data was normalized to the positive control for maximum inhibition and DMSO treated wells as negative control.

SMILES	Potency	activity change, negative = inhibition
Cc1ccc(NC(=O)COc2ccc(S(=O)(=O)N3CCOCC3)cc2)cc1		-10.9% (inactive)
O=C(NN1C(=O)/C(=C/C=C/c2ccco2)SC1=S)c1ccncc1	6.01 µM (active)	
O=C(NCc1ccco1)C1CC2CCC1C2 (configuration not stated)		-4.68% (inactive)
CN(C)c1ccc(C2C=Cc3ccccc32)c2ccccc12 (configuration not stated)	9.53 µM (active)	
COc1ccc(C(=O)Oc2ccc(=O)n(-c3ccccc3)n2)cc1	8.49 µM (active)	
CCOC(=O)C(C)N1C(=O)S/C(=C\c2ccc(-c3ccccc3C(=O)O)o2)C1=O (configuration not stated)	19 µM (active)	
Cn1c2ccccc2c2nnc(SCC(=O)Nc3cccc(O)c3)nc21	13.5 µM (active)	
O=C1c2cccc(Sc3ccccc3)c2C(=O)c2c(Sc3ccccc3)cccc21	3.38 µM (active)	
CCOC(=O)Cc1nnc(NC(=O)C(CC)Sc2nnc3c4ccccc4n(C)c3n2)s1 (configuration not stated)	16.9 µM (active)	
COCc1nnc(NC(=O)c2ccc(S(=O)(=O)N3CCOCC3)cc2)o1		-28.2% (inactive)
CN(C)CCNc1ccc2nnn3c4ccc(O)cc4c(=O)c1c23	1.69 µM (active)	
COc1ccc(NC(=O)c2[nH]c(C)c(C(C)=O)c2C)cc1Cl		-25.3% (inactive)
O=C(Nc1nc(-c2ccccn2)cs1)c1cccc(S(=O)(=O)N2CCOCC2)c1	1.51 µM (active)	
CC(SC1=NCCS1)C(=O)Nc1nnc(-c2ccc(Br)cc2)s1 (configuration not stated)	6.01 µM (active)	
CCOC(=O)C1=C(COC(=O)CCOc2ccccc2)NC(=O)NC1C (configuration not stated)		-6.75% (inactive)
O=C(Nc1nc(-c2ccccn2)cs1)C1CC(=O)N(c2ccc3c(c2)OCCO3)C1 (configuration not stated)	7.57 µM (active)	
Cc1c(NC(=O)/C(C#N)=C/c2ccc(-c3cc(Cl)ccc3Cl)o2)c(=O)n(-c2ccccc2)n1C	7.57 µM (active)	
Cc1ccccc1NC(=O)CSc1ccc(-c2ccccn2)nn1	4.26 µM (active)	
O=C1C(Nc2cccc(O)c2)=C(N2CCCCC2)C(=O)c2ccccc21	15.1 µM (active)	
CC1Cc2ccccc2N1C(=O)C1CCCN1S(=O)(=O)c1ccc(Cl)cc1 (configuration not stated)		1.17% (inactive)
CN1C=C/C(=C\c2cc[n+](C)c3ccccc23)c2ccccc21	16.9 µM (active)	

SMILES	Potency	activity change, negative = inhibition
COc1cc(CNC(=O)Nc2nc(C(N)c3ccccc3)cs2)cc(OC)c1OC (configuration not stated)	19 µM (active)	
CCN(CC)c1ccc(NC(=O)COC(=O)CSc2ccc(Br)cc2C)cc1	12 µM (active)	
N/C(=N\OC(=O)c1ccc2ccccc2c1)c1ccncc1		-24.1% (inactive)
Nc1ccc2c(c1Cl)C(=O)c1ccc(N)c(Cl)c1C2=O	3.01 µM (active)	
CCOC(=O)c1cc2c(N)c(C(=O)c3ccc(Br)cc3)sc2[nH]c1=O	1.9 µM (active)	
Cc1cc(NC(=O)CSc2nnnn2-c2ccccc2C)no1		-21.9% (inactive)
Cc1ccc(NC(=O)CSc2cccc3cccnc23)c(C)c1	5.36 µM (active)	
COc1cccc(/C=N/N2C(=O)CSC2=S)c1O	0.478 µM (active)	
CC(=O)NC(c1ccc(Cl)cc1)c1ccc2cccnc2c1O (configuration not stated)	2.13 µM (active)	
Cc1ccc(Nc2nc(-c3cccnc3)nc3ccccc23)cc1		-29.8% (inactive)
O=C(O)c1ccc2c(c1)C(=O)N(c1ccc(/C=C/C(=O)c3ccccc3)cc1)C2=O	19 µM (active)	
O=C1c2ccccc2C(=O)N1CCCc1cn(C[C@H]2CC[C@@H]([C@@H]3CC[C@H](Cn4cc(CCCN5C(=O)c6ccccc6C5=O)nn4)O3)O2)nn1		-2.94% (inactive)
COc1ccc(C(=O)Nc2nnc(-c3ccccc3)o2)cc1OC	19 µM (active)	
C=C(C)COc1ccc(-c2nc(N)nc(C)c2-c2ccc(OC)cc2)c(O)c1	7.57 µM (active)	
O=C(Nc1cc(S(=O)(=O)N2CCOCC2)ccc1Cl)c1cc(=O)c2ccccc2o1		-22.8% (inactive)
COc1ccc(S(=O)(=O)c2c(O)c3ccc(C(=O)Nc4cccc(F)c4)cc3[nH]c2=O)cc1	0.338 µM (active)	
Nc1n[nH]c2cc(=O)n(-c3ccc(Cl)cc3)nc12		-21.2% (inactive)
O=[S+]([O-])([O-])c1ccc2c(c1)cc([S+](=O)([O-])[O-])c1nn(-c3ccc(/C=C/c4ccc(-n5nc6c([S+](=O)([O-])[O-])cc7cc([S+](=O)([O-])[O-])ccc7c6n5)cc4[S+](=O)([O-])[O-])c([S+](=O)([O-])[O-])c3)nc12	6.75 µM (active)	
O=C(Nc1cccc(-c2nnc(-c3ccco3)o2)c1)c1ccccc1		-19.3% (inactive)
CC(=O)Nc1ccc(S(=O)(=O)N2C3CCCC2CC(NC(=O)C2CCCCC2)C3)cc1 (configuration not stated)		-9.63% (inactive)
CCOc1ccc(C2C3=C(Nc4nc(N)[nH]c(=O)c42)c2ccccc2C3=O)cc1 (configuration not stated)	2.69 µM (active)	

SMILES	Potency	activity change, negative = inhibition
CN(C)c1ccc(/C=C2\C=Cc3cc(N)ccc32)cc1	8.49 µM (active)	
COc1ccc(CCNc2nc(-c3ccccn3)cs2)cc1OC	7.57 µM (active)	
Clc1ccc(-c2ccc(CNCc3ccccn3)o2)cc1	15.1 µM (active)	
COc1ccc(C(CCNCc2ccc(N(C)C)cc2)C(C)C)cc1 (configuration not stated)	8.49 µM (active)	
O=C(Nc1ccc(F)cc1)c1ccc2[nH]c(=O)c(=O)[nH]c2c1	4.78 µM (active)	
COCc1cc(O)c(O)c(O)c1-c1c(COC)cc(O)c(O)c1O		-12.3% (inactive)
N#C/C(=C\C1=C(N2CCOCC2)C(=C\c2ccccc2)/CC1)C(=O)Nc1ccccc1F	1.07 µM (active)	
COc1ccc(Nc2nc(-c3c(C)nc4ncccn34)cs2)cc1	3.38 µM (active)	
N#Cc1ccc(CSc2nnc(-c3c[nH]c4ccccc34)n2-c2ccccc2)cc1		-25.4% (inactive)
Cc1cc(NS(=O)(=O)c2ccc(NC(=O)c3cnc(Cl)c(Cl)c3)cc2)nc(C)n1	2.39 µM (active)	
Cc1cccc(S(=O)(=O)C(C#N)c2nc3ccccc3nc2N2CCOCC2)c1 (configuration not stated)		-19.8% (inactive)
O=C1C(=O)C(c2ccc(O)cc2O)Oc2cc(O)cc(O)c21 (configuration not stated)	8.49 µM (active)	
COc1ccccc1NC(=O)CCCCCN1C(=O)c2cccc3cccc(c23)C1=O		-15.8% (inactive)
CCOc1ccc(NC(=O)C2CC(=O)N(CCc3ccc(OC)c(OC)c3)C2)cc1OCC (configuration not stated)	12 µM (active)	
COc1cc(NC(=O)c2ccccc2Cl)ccc1NC(=O)c1cccs1		-14.2% (inactive)
O=C(CN1C(=O)/C(=C/c2ccco2)SC1=S)Nc1ccc(C(=O)O)c(O)c1	16.9 µM (active)	
CN=c1scc(C)n1/N=C/c1ccc2c(c1)OCO2		-29.4% (inactive)
COc1ccc(C(=O)OCC(=O)Nc2ccc(N3CCOCC3)cc2)cc1		-5.25% (inactive)
COc1cc(NC(=O)CSc2ccc(-c3ccccn3)nn2)cc(OC)c1	2.13 µM (active)	
Cc1ccc(/C=C/C(=O)Nc2ccc(N(C)C)cc2)o1	19 µM (active)	
